Hits are enriched below; roughly 2.2% of the tested compounds scored in any of these assays.
PLCb3 inh: inhibitors of human phospholipase C beta3; Q01970; Purified PLC-beta3, fluorogenic substrate, fluorescence; inhibition, % at 12.2 µM; 370,000 tested, 0.18% active; AID 720704
FAS-TE inh: inhibitors of human fatty acid synthase thioesterase domain; 360,000 tested, 0.67% active; AID 602261; inhibition, % at 15 µM; recombinant FAS-TE, OMFH fluorogenic substrate, fluorescence endpoint;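 active = compounds whose normalised, plate-corrected inhibition of enzyme fluorescence in the single-dose primary screen is 50% or more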
Cardio protect: modulators protecting cardiomyocytes from myocardial damage | H9c2 cardiomyocytes, H2O2 injury protection, ATPLite, 2 h | protection from H2O2 cell death, % at 20 µM | 360,000 tested, 0.63% active;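 active = compounds giving at least 50% protection of heart cells from peroxide-induced death in the single-dose screen, raw or plate-pattern-corrected value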
PLCg1 inh: PLC-gamma1 (human) inhibition, primary screen; P19174; purified PLC-gamma1, fluorogenic substrate, fluorescence; inhibition, % at 12.2 µM; 370,000 tested, 0.84% active; AID 720700; in the data active = inhibition above about 9.5%
PLCgamma1 ctr: counter-screen for PLC-beta3 inhibitors: inhibitors of human PLC-gamma1; shares compounds with PLCg1 inh; purified PLC-gamma1, fluorogenic substrate, fluorescence; inhibition, % at 12.3 µM; 3,300 tested, 3.1% active; AID 743258; in the data active = inhibition above about 9.5%
PLCb3 confirm: human PLC-beta3 inhibition, confirmation; shares compounds with PLCg1 inh; purified PLC-beta3, fluorogenic substrate fluorescence; inhibition, % at 12.3 µM; 3,300 tested, 1% active; AID 743261
Large screens that a line does not name were inactive (follow-up assays come after a bar, where shown). Rule as the data show it, unless noted: active = inhibition above about 11%; inactive = the rest.

O=CN1N=C(c2ccccc2)CC1c1ccc(Cl)cc1 (stereo unspecified)	none
CCc1nc2c(OCc3ccc(Cl)cc3Cl)cccn2c1N(C)C(=O)c1ccccc1F	PLCb3 inh 11 | PLCgamma1 ctr inactive | PLCb3 confirm inactive
CCN(CC)C(=O)C1=C(C)N(Cc2ccc(C(C)(C)C)cc2)C(=O)C(CC(=O)NC2CCCC2)C1 (stereo unspecified)	PLCg1 inh 11.5 | PLCgamma1 ctr inactive | PLCb3 confirm inactive
Cc1occc1C(=O)NCc1ccc2c(c1)OCO2	PLCg1 inh 10.6 | PLCgamma1 ctr inactive | PLCb3 confirm inactive
COc1ccc(Cl)cc1NC(=O)C/C(C)=N/NC(=O)c1ccccc1[N+](=O)[O-]	none
COCC(=O)Nc1ncc(S(=O)(=O)c2ccc([N+](=O)[O-])cc2)s1	none
CCCCCCCCN1CCS(=O)(=O)N(Cc2ccc(Cl)cc2)C(C(=O)OC)C1 (stereo unspecified)	none (no result: FAS-TE inh, Cardio protect)
COC(=O)[C@]12C[C@H](CC(=O)N3CCCCC3)C(=O)N(Cc3ccc(Cl)cc3Cl)C1=C[C@H](COCc1ccccc1)O[C@@H]2C	none (no result: FAS-TE inh, Cardio protect)
O=C(CSc1n[nH]c(=O)[nH]c1=O)N/N=C/c1ccccc1O	none
Nc1n[nH]c(N)c1N=Nc1ccc(Cl)cc1	PLCb3 inh 14, PLCg1 inh 20 | PLCgamma1 ctr inactive | PLCb3 confirm inactive
COc1ccc(-c2cc(NC(=O)Cc3c(C)[nH]c4ccccc34)ccc2Nc2cccnc2)cc1F	none (no result: FAS-TE inh, Cardio protect)
CCOC(=O)C1=C(COC(=O)/C=C/c2ccc(Cl)cc2)NC(=O)NC1C (stereo unspecified)	none
COc1ccc(CNc2nc(NCc3ccc(OC)cc3)c3[nH]cnc3n2)cc1	PLCg1 inh 12 | PLCgamma1 ctr inactive | PLCb3 confirm inactive
CC(=O)CC[C@H]1CC[C@]2(CCCN(C(=O)C(C)(C)C)C2)O1	none (no result: FAS-TE inh, Cardio protect)
O=c1c2ccccc2sn1-c1ccc(Cl)cc1Cl	PLCb3 inh 16 | PLCgamma1 ctr inactive | PLCb3 confirm inactive
COc1ccc(OC)c(S(=O)(=O)NCCCc2ccccc2)c1	none
COc1cccc(-c2csc(NC(=O)Nc3ccccc3)n2)c1	PLCg1 inh 12 | PLCgamma1 ctr inactive | PLCb3 confirm inactive
Cc1cc(-c2nc3ccccc3c(=O)o2)ccc1[N+](=O)[O-]	none
CC1CC1C(=O)Nc1nc(-c2ccccn2)cs1 (stereo unspecified)	none
NC(=O)CSc1nc2c(sc(=S)n2-c2ccccc2)c(=O)[nH]1	PLCg1 inh 10.1 | PLCgamma1 ctr inactive | PLCb3 confirm inactive
O=C(Nc1cccc(F)c1)O[C@@H]1CC[C@@]23CCCN2C(=O)CCC[C@H]3C1	none (no result: FAS-TE inh, Cardio protect)
O=C1OCCN1C(=O)[C@H]1[C@H](c2ccc(F)cc2)C(c2ccccc2)=NN1c1ccccc1	none
COc1ccc(-n2nc(C(=O)Nc3ccc4c(c3)OCO4)c3c4ccccc4n(C)c3c2=O)cc1	PLCg1 inh 12 | PLCgamma1 ctr inactive | PLCb3 confirm inactive
O=C(Cc1cccs1)NCc1ccccc1Br	PLCg1 inh 11.5 | PLCgamma1 ctr inactive | PLCb3 confirm inactive
COc1ccc(CCN(Cc2cccs2)S(=O)(=O)c2ccc(F)cc2)cc1OC	none (no result: FAS-TE inh, Cardio protect)
COC(=O)c1cc(-c2ccc(Oc3ccccc3)cc2)c(=O)n2c1CCC2	none (no result: FAS-TE inh, Cardio protect)
COC(=O)c1ccc2c(C3(c4c[nH]c5ccccc45)CCN(C(=O)OC(C)(C)C)CC3)c[nH]c2c1	none (no result: FAS-TE inh, Cardio protect)
Cc1ncc([N+](=O)[O-])n1CCOC(=O)c1ccccc1	PLCb3 inh 13, PLCg1 inh 10 | PLCgamma1 ctr inactive | PLCb3 confirm inactive
COc1ccc(/C=C/C(=O)Nc2cc(S(=O)(=O)N3CCOCC3)ccc2N2CCCC2)cc1OC	none
Cc1ccccc1NC(=O)N(C)[C@H]1C[C@H]2c3[nH]c4c(-c5ccccc5)cccc4c3CCN2C(=O)[C@H]1[C@H](C)O	none (no result: FAS-TE inh, Cardio protect)
COCCCNC(=O)CCc1nc(-c2ccccc2Cl)no1	PLCg1 inh 11 | PLCgamma1 ctr inactive | PLCb3 confirm inactive
COc1cccc(/C=N/NC(=O)c2ccc(-c3ccccc3)cc2)c1O	none
O=C(O)COc1ccc2nsnc2c1Cl	none
Nc1cc(S(=O)(=O)O)cc([N+](=O)[O-])c1O	PLCg1 inh 33.0 | PLCgamma1 ctr 64.3 | PLCb3 confirm inactive
Cc1cc(C(F)F)n2nc(C(=O)Nc3ccc(S(=O)(=O)N4CCCCCC4)cc3)nc2n1	PLCg1 inh 9.9 | PLCgamma1 ctr inactive | PLCb3 confirm inactive
O=C(O)C1CCCCN1C(=O)c1ccc(S(=O)(=O)N2CCCC2)cc1 (stereo unspecified)	PLCg1 inh 9.7 | PLCgamma1 ctr inactive | PLCb3 confirm inactive
CCc1ccc(C(=O)NNC(=O)c2ccc(OCC(=O)N3CCOCC3)c(OC)c2)cc1	PLCg1 inh 13 | PLCgamma1 ctr inactive | PLCb3 confirm inactive
NC(=O)c1cc2ccccc2o/c1=N\NC(=O)c1ccccc1O	none
CCN(CC)C(=O)C1=C(C)N(Cc2ccc(F)cc2)C(=O)C(CC(=O)NC2CCCCC2)C1 (stereo unspecified)	none
CN(C(=S)NC(=O)c1ccc(Cl)cc1)C1CCCCC1	none
Cc1cccc(C2=NN(c3ccccc3)[C@@H](C(=O)N3CCOC3=O)[C@@H]2c2ccc(F)cc2)c1	none
COCCNC(=O)CN(C(=O)CCC(=O)Nc1ccccn1)c1cc(C)ccc1C	PLCg1 inh 13 | PLCgamma1 ctr inactive | PLCb3 confirm inactive
Cc1cccc2nc(-c3ccccc3)c(-c3ccc(CN4CCC(n5cc(-c6ccccc6)[nH]c5=O)CC4)cc3)nc12	none (no result: FAS-TE inh, Cardio protect)
Clc1ccc(OCCOc2ccc(Br)nc2Br)c(Cl)c1	none (no result: FAS-TE inh, Cardio protect)
Clc1ccc(-c2csc(Nc3cccnc3)n2)cc1	PLCg1 inh 10 | PLCgamma1 ctr inactive | PLCb3 confirm inactive
Cc1cc(C)nc(NCC(O)COc2ccccc2C)n1 (stereo unspecified)	PLCg1 inh 12 | PLCgamma1 ctr inactive | PLCb3 confirm inactive
O=C(Nc1ncc([N+](=O)[O-])s1)C1CCN(S(=O)(=O)c2cnc[nH]2)CC1	PLCb3 inh 13 | PLCgamma1 ctr inactive | PLCb3 confirm inactive
O=C(CSc1nc2ccccc2c(=O)n1-c1ccc(F)cc1)Nc1ccc(C(=O)O)cc1	none
COc1cccc(NC(=O)Nc2ccncc2)c1	PLCb3 inh 11 | PLCgamma1 ctr inactive | PLCb3 confirm inactive
Cc1ccc(F)cc1NC(=S)NCCc1ccccc1	PLCg1 inh 10.7 | PLCgamma1 ctr inactive | PLCb3 confirm inactive
O=C(/C=C/c1cc([N+](=O)[O-])ccc1OC(F)F)Nc1cccc(OC(F)F)c1	none
O=S1(=O)c2c(cccc2N2CCSCC2)Oc2ccccc2CN1Cc1cn(Cc2ccc(Cl)cc2)nn1	none (no result: FAS-TE inh, Cardio protect)
Nc1[nH]c(C(=O)c2ccccc2)c(-c2ccc(Br)cc2)c1C(=O)N1CCN(CCO)CC1	none (no result: FAS-TE inh, Cardio protect)
COC(=O)COc1nc(C)c2c(c1C#N)CC(C)(C)OC2	PLCb3 inh 11 | PLCgamma1 ctr inactive | PLCb3 confirm inactive

Source: PubChem
